# Compounds with a hit are over-represented: about 32% of the library has one in this group of screens.
# CYP2C9 inhib: human CYP2C9 inhibition. P11712. CYP2C9 Supersomes, luciferin-H conversion, luminescence. inhibition, % at 5 µM. 96,000 tested, 20% active. AID 777;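 active = blocking of liver enzyme CYP2C9 beyond about 50% at 5 µM, limit read from the data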
# Target sequence (P11712 whole entry, looked up): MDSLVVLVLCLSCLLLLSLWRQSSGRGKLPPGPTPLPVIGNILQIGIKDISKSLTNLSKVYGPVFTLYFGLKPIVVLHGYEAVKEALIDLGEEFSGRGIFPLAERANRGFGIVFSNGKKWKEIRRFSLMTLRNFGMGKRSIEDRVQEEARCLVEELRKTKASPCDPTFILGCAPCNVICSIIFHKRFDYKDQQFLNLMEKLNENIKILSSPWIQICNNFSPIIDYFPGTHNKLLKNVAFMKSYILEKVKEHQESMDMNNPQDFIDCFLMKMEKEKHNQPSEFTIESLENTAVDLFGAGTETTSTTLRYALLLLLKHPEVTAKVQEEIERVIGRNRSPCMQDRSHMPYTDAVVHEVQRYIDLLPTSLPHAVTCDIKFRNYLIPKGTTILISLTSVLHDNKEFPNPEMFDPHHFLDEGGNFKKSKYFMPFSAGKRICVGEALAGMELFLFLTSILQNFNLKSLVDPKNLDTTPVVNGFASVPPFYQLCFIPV
# PostGolgi ctrl: yeast control strain growth, post-Golgi counter-screen; inhibition, % at 10 µM; efflux-deficient yeast background strain, growth absorbance A615, 16 h; 98,000 tested, 5% active
# CYP2C19 activ: increases human CYP2C19 enzyme activity | AID 1025 | recombinant CYP2C19, luciferin-H EGE luminescence; active compounds read high; 0 = fully inhibited enzyme, 1 = untreated enzyme | activation factor at 5 µM | 96,000 tested, under 10 active;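 active = activation factor of at least 2 at 5 µM in the primary screen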
# PostGolgi yeast: growth inhibition of a yeast mutant, post-Golgi transport screen; post-Golgi transport phenotypic cell assay; inhibition, % at 10 µM; 98,000 tested, 0.9% active; AID 739;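 note: yeast cells grown in 1536-well plates; yeast grown about 18 h at 30C before absorbance read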
# CYP2C19 inhib: blocks human cytochrome P450 2C19 | P33261 | AID 778 | inhibition, % at 5 µM | CYP2C19 Supersomes, luciferin-H EGE luminescence, 30 min | 96,000 tested, 21% active;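 active = CYP2C19 inhibition above a set limit at 5 µM in the primary screen, cut at about 50% in these data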
# CYP2C9 activ: increases human cytochrome P450 2C9 activity. P11712. recombinant CYP2C9, luciferin-H conversion, luminescence; active compounds read high; factor 1 = untreated enzyme, 0 = blocked. activation factor at 5 µM. 96,000 tested, 1.4% active;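 active = activation factor of 2 or more for CYP2C9 at a 5 µM dose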
# Hits are given with their value; – = inactive; · = not tested or not shown. Cut-off read from the data, not from the text of the source, unless noted: active = inhibition above about 30%; inactive = the rest.
SMILES,CYP2C9 inhib,PostGolgi ctrl,CYP2C19 activ,PostGolgi yeast,CYP2C19 inhib,CYP2C9 activ
Cc1ccc(-c2nc(C#N)c(NCCN3CCCCC3)o2)cc1,–,–,–,–,–,–
O=C(CN1C(=O)c2ccccc2C1=O)Nc1cccnc1,–,–,–,–,–,–
CCCc1cc(=O)[nH]c(SCC(=O)Nc2ccc(OC(F)F)cc2)n1,–,–,–,–,–,–
O=C(CSc1nnc(COc2ccc3c(c2)CCCC3)o1)Nc1ccc(F)cc1,–,–,–,–,–,–
COCCNC(=O)c1c[nH]c2cc(OC)c(OC)cc2c1=O,–,–,–,–,–,–
COc1ccc(CCNC(C)=O)cc1,–,–,–,–,–,–
O=C(COC(=O)C1CC(=O)N(Cc2ccco2)C1)c1ccc(OC(=O)c2ccco2)cc1 (configuration not stated),·,–,·,–,·,·
c1ccc(-c2ccc(-c3nc(-c4ccccn4)no3)cc2)cc1,–,–,–,–,–,–
COc1cccc(C2/C(=C(\O)c3c(C)nc4c(C)cccn34)C(=O)C(=O)N2CCCN(C)C)c1 (configuration not stated),–,·,–,·,–,–
CCC(C)NS(=O)(=O)c1cccs1 (configuration not stated),–,–,–,–,–,–
COc1ccc(CCNC(=O)Cn2nnc(-c3cccs3)n2)cc1OC,56,–,–,–,–,–
CCOc1ccccc1N1CC(C(=O)Nc2ccccc2N2CCOCC2)CC1=O (configuration not stated),–,–,–,–,–,–
N#Cc1nc(COc2ccc(Cl)cc2Cl)oc1N1CCOCC1,–,–,–,–,70,–
COc1ccccc1/C=C1\S/C(=N/NC(=O)c2cccc(Br)c2)NC1=O,–,–,–,–,–,–
Cc1nn(Cc2ccccc2)c2sc(C(=O)NCc3cccnc3)cc12,82.0,–,–,–,62.2,–
Cc1noc(C)c1S(=O)(=O)N1CCCC(C(=O)NCCc2ccc(Cl)cc2)C1 (configuration not stated),–,–,–,–,69.4,–
CCCn1c(SCC(=O)c2ccc(CC)cc2)n[nH]c1=O,–,–,–,–,–,–
O=C1c2ccccc2NC(c2ccccc2)N1c1ccc(O)cc1 (configuration not stated),–,–,–,–,–,–
C/C(=N/NS(=O)(=O)c1ccc(Br)cc1)c1ccc(NC(=O)c2ccc(C)o2)cc1,97.8,40.7,–,–,–,–
Cc1cccc2sc(NC(=O)c3ccc(Cl)s3)nc12,–,–,–,–,–,–
CCOC(=O)C(=CNc1cc(C)nn1C(C)(C)C)C(=O)OCC,–,–,–,–,–,–
CCCCN(CCCC)CCNC(=O)CNC(=O)c1cccs1,–,–,–,–,–,–
CC(=O)Nc1ccc(Cc2ccncc2)cc1,87,–,–,–,97,–
COC(=O)c1ccc(-c2ccc(C(=O)N3CCCN(C)CC3)cc2)cc1,–,–,–,–,–,–
CCCn1c(-c2cccnc2Cl)nc2cc(Cl)c(Cl)cc21,56.3,43.3,–,–,–,–
SMILES,CYP2C9 inhib,PostGolgi ctrl,CYP2C19 activ,PostGolgi yeast,CYP2C19 inhib,CYP2C9 activ
CCC(=O)Nc1cccc(-c2cn3ccsc3n2)c1,–,–,–,–,–,–
COc1ccc(C(=O)N2CCN(c3nc4cc(C)ccc4cc3C#N)CC2)c(OC)c1,55,–,–,–,–,–
c1ccc(-c2oc3ncnc(NCCCN4CCOCC4)c3c2-c2ccccc2)cc1,93.7,66.9,–,–,90.1,–
O=C(CCc1nc(-c2ccccc2F)no1)NCCc1ccccc1Cl,56.3,–,–,–,80.5,–
O=C(OCC(=O)N1CCN(c2ccccc2)CC1)c1ccco1,–,–,–,–,–,–
CC(C)NC(C(=O)Nc1cc(Cl)cc(Cl)c1)c1ccccc1 (configuration not stated),72,–,–,–,71,–
C(=C\c1cccc2ccccc12)/c1nnc(-c2cccs2)o1,–,–,–,–,–,–
CN1CCc2c(sc3c2c(=O)n(-c2ccccc2)c2nnc(SCc4ccc(Cl)cc4)n32)C1,–,–,–,–,–,–
Cc1ccc(C)c(Oc2nnnn2-c2ccccc2)c1,–,–,–,–,92.8,–
Cc1cc(C(=O)Cn2nnc3ccccc3c2=O)c(C)n1-c1ccccc1F,–,–,–,–,52,–
O=c1ccc(NS(=O)(=O)c2ccc(Cl)cc2)cn1Cc1ccc(Cl)c(Cl)c1,89.9,–,–,–,97.2,–
O=C(Cn1c(=O)sc2ccccc21)N1CCOCC1,–,–,–,–,–,–
CCC(C)NC(=O)CN(c1ccc(OC)cc1)S(=O)(=O)c1ccc(NC(C)=O)cc1 (configuration not stated),56.7,–,–,–,–,–
Cc1cccc(OCCNc2nc3c(c(=O)n(C)c(=O)n3C)n2C)c1,–,–,–,–,–,–
O=C(N/N=C/c1ccc(-c2ccc(S(=O)(=O)Nc3ncccn3)cc2)o1)c1cc2ccccc2cc1O,80.9,–,–,–,–,–
c1ccc(C(c2ccccc2)N2CCN(Cc3nnnn3C3CCCC3)CC2)cc1,98,–,–,–,96,–
COc1ccc(S(=O)(=O)N(C)c2ccc(C(=O)N3CCOCC3)cc2)cc1OC,–,–,–,–,–,–
O=c1c2c(n3nnnc3n1Cc1ccccc1)-c1ccccc1CC21CCCC1,72,–,–,–,–,–
COc1ccccc1NC(=O)c1nn(-c2cccc(C(F)(F)F)c2)ccc1=O,–,–,–,–,–,2.7
O=C(c1ccc(Br)cc1)c1cc([N+](=O)[O-])ccc1N1CCCCC1,61,–,–,–,65,–
Cc1cc2c(c(=O)n1C1CC1)C(c1cccc(Cl)c1)C(C#N)=C(N)O2 (configuration not stated),–,–,–,–,–,–
Cc1ccccc1NC(=O)C1CCC(C)(C(=O)O)C1(C)C (configuration not stated),–,–,–,–,–,–
CSc1nc(N2CCOCC2)c2c3c(sc2n1)CCCC3,–,35.9,–,–,–,–
O=C(CSc1nc(O)cc(=O)n1-c1ccccc1)NC1CCCCC1,–,–,–,–,–,–
Cc1ccc(CN2CCN(CC(=O)NC(C)CCc3ccccc3)C2=O)cc1 (configuration not stated),66.6,–,–,–,58.2,–
SMILES,CYP2C9 inhib,PostGolgi ctrl,CYP2C19 activ,PostGolgi yeast,CYP2C19 inhib,CYP2C9 activ
Cc1ccc(S(=O)(=O)Nc2cc(Cl)c(O)cc2C)cc1,–,–,–,–,98,2.3
CC1(O)c2ccccc2C(=O)N1Cc1ccccc1 (configuration not stated),–,–,–,–,85,–
Cc1ccc2[nH]cc(C(=O)CN3CCN(c4ccccc4F)CC3)c2c1,–,–,–,–,–,–
COc1cc(S(=O)(=O)N2CCOCC2)ccc1NC(=O)COC(=O)C12CC3CC(CC(C3)C1)C2,–,35.3,–,–,–,–
COc1ccc(OCCOC(=O)c2cccs2)cc1,73,–,–,–,84,–
O=C(O)c1ccc(OCC(O)Cn2cnc3ccccc32)cc1 (configuration not stated),–,–,–,–,–,–
CS/C(=N\S(=O)(=O)c1cccs1)NC(=O)CSc1nc2ccccc2s1,100,–,–,–,80,–
COc1cc(OC)cc(C(=O)N2CCC(n3c(C)nc4cc(F)ccc43)CC2)c1,67,–,–,–,–,–
CC(C)(C)c1[nH]nc2c1C(c1cccnc1)C(C#N)=C(N)O2 (configuration not stated),–,–,–,–,–,–

# Screens: PubChem BioAssay, several laboratories
